# Source: PubChem BioAssay (NCI)
# About 83,000 compounds went through this panel and 20% of them were active in at least one assay; those are over-represented in the sample as a whole.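 Method: cells in 96-well plates; compound added at one concentration; 48 h incubation; percent growth measured; values under 10 scored active.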 Activity calls are given as the source filed them.
# System: UACC-257 melanoma
# Test: NCI-60 one-dose screen, 48 h (100 = growth as untreated, 0 = no growth, -100 = all killed)
# Conditions: 10 µM
row,Compound,growth
1,COc1cc(C2CC(=O)Nc3c2c(C)nn3-c2nc3ccccc3[nH]2)cc(OC)c1O (stereo unspecified),44.4% (inactive)
2,CCCCC(CC#N)(CCC)CCC,110% (inactive)
3,COc1cc(C)c2sc3ccccc3c(=O)c2c1NCCN(C)C,-22.8% (active)
4,O=C(CCl)N1c2ccccc2Sc2ccc3ccccc3c21,-36.6% (active)
5,CCOC(=O)Nc1ccc2c(c1)C(=O)N(CC)c1ccccc1O2,64.1% (inactive)
6,COc1ccc(/C=C(\c2cc(OC)c(OC)c(OC)c2)c2nnc(-c3cccs3)o2)cc1,76.5% (inactive)
7,COc1ccc(-c2cc(/C=C/C(=O)c3ccc(N)cc3)[nH]n2)cc1OC,126% (inactive)
8,CCCCCCCCCCSC(=N)N (tested in a mixture with another compound),99.5% (inactive)
9,CC(=O)CS(C)(=O)=O,96.4% (inactive)
10,Nc1ccc2c(c1)Cc1cc(N)c(Cl)cc1-2,94.5% (inactive)
11,CCOC(=O)c1cc(-c2ccccc2)nc(N)n1,101% (inactive)
12,CCCOCC(O)CNCCN (stereo unspecified),95.9% (inactive)
13,O=C(Nc1ccc(OCc2nnc(-c3ccccc3)o2)c(F)c1)Nc1ccc(Cl)c(Cl)c1,59.9% (inactive)
14,Cc1[nH]nc2c(=S)[nH]c(=O)[nH]c12,90% (inactive)
15,CCC(OC(=O)CC(C)C)c1ccccc1 (stereo unspecified),80.6% (inactive)
16,C/C=C\COc1cc(C)c(Cl)cc1Cl,92% (inactive)
17,CC(=O)N(O)c1ccc(/C=C/c2ccccc2)cc1,-6.82% (active)
18,CCOC(=O)c1c(C(F)(F)F)n([O-])c2ccc(OC)cc2[n+]1=O,-5.73% (active)
19,NCCNc1ccc2cc(-c3nc4ccccc4[nH]3)c(=O)oc2c1,98.6% (inactive)

row,Compound,growth
1,Nc1ccc(Sc2ccc3c4c2cccc4c(=O)n2c4ccccc4nc32)cc1,71% (inactive)
2,COc1cccc(C(=O)NNc2nc(N3CCOCC3)nc(N3CCN(C(c4ccccc4)c4ccccc4)CC3)n2)c1,90.9% (inactive)
3,C=CCN1C(=O)/C(=C\c2ccc3c(c2)CCC3)SC1=S,110% (inactive)
4,COc1cccc(-c2nnc(COc3ccc(-c4nc5ccc(C)cc5[nH]4)cc3OC)o2)c1,97.1% (inactive)
5,CNC(=O)c1cc(Oc2ccc(NC(=O)Nc3ccc(Cl)c(C(C)(C)C)c3)c(F)c2)ccn1,20.7% (inactive)
6,CC(=O)/C(=C\c1ccc(Cl)cc1)c1ccccc1,72.2% (inactive)
7,Cc1cc(C)c(C(=O)OC(C)CNC2CCCCC2)c(C)c1 (stereo unspecified),97.7% (inactive)
8,CC(=O)Oc1ccc(C2=Cc3ccc(OC(C)=O)cc3OC2C)cc1 (stereo unspecified),81.3% (inactive)
9,CC(=O)Nc1nc(C)c(C(=O)NNC=O)s1,106% (inactive)
10,CCCCC(=O)N(c1ccc(Nc2c3ccccc3nc3cc([N+](=O)[O-])ccc23)cc1)S(C)(=O)=O,79.8% (inactive)
11,O=C1/C(=C/c2ccc(O)cc2O)N=C2SCCCN12,102% (inactive)
12,Cc1ccc2c(c1)-c1cc(C)nn1-c1ccc(C#N)cc1O2,78.4% (inactive)
13,O=C(c1ccc(Cl)cc1)c1no[n+]([O-])c1C(=O)c1ccc(Cl)cc1,104% (inactive)
14,Nc1nsc(C(=O)c2ccc(O)cc2)n1,87% (inactive)
15,COc1ccc(C2=Cc3ccc(OC(C)=O)cc3OC2)cc1,99.7% (inactive)
16,Cc1nc2cc(-n3c(-c4ccc(F)cc4)nc4ccccc4c3=O)ccc2n1Cc1ccccc1,-18% (active)
17,Cc1nnc2c3nnc(-c4ccc(Cl)cc4)n3c3ccccc3n12,98.1% (inactive)
18,Cc1cc(C)c2c(Nc3ncnc4c3sc3nc(C)cc(C)c34)n[nH]c2n1,100% (inactive)
19,CCCCNC(=O)Oc1ccc(/C(=C(\C)c2ccc(OC)cc2)c2ccc(OCCN3CCCCC3)cc2)cc1,-9.86% (active)

# System: M14 melanoma
# Test: as above
# Conditions: 10 µM
row,Compound,growth
1,COc1cc(C2CC(=O)Nc3c2c(C)nn3-c2nc3ccccc3[nH]2)cc(OC)c1O (stereo unspecified),9.64% (active)
2,CCCCC(CC#N)(CCC)CCC,97.4% (inactive)
3,COc1cc(C)c2sc3ccccc3c(=O)c2c1NCCN(C)C,24% (inactive)
4,O=C(CCl)N1c2ccccc2Sc2ccc3ccccc3c21,-52.1% (active)
5,CCOC(=O)Nc1ccc2c(c1)C(=O)N(CC)c1ccccc1O2,11.1% (inactive)
6,COc1ccc(/C=C(\c2cc(OC)c(OC)c(OC)c2)c2nnc(-c3cccs3)o2)cc1,93.2% (inactive)
7,COc1ccc(-c2cc(/C=C/C(=O)c3ccc(N)cc3)[nH]n2)cc1OC,84.4% (inactive)
8,CCCCCCCCCCSC(=N)N (tested in a mixture with another compound),65.5% (inactive)
9,CC(=O)CS(C)(=O)=O,108% (inactive)
10,Nc1ccc2c(c1)Cc1cc(N)c(Cl)cc1-2,107% (inactive)
11,CCOC(=O)c1cc(-c2ccccc2)nc(N)n1,108% (inactive)
12,CCCOCC(O)CNCCN (stereo unspecified),109% (inactive)
13,O=C(Nc1ccc(OCc2nnc(-c3ccccc3)o2)c(F)c1)Nc1ccc(Cl)c(Cl)c1,70.4% (inactive)
14,Cc1[nH]nc2c(=S)[nH]c(=O)[nH]c12,100% (inactive)
15,CCC(OC(=O)CC(C)C)c1ccccc1 (stereo unspecified),102% (inactive)
16,C/C=C\COc1cc(C)c(Cl)cc1Cl,112% (inactive)
17,CC(=O)N(O)c1ccc(/C=C/c2ccccc2)cc1,46.2% (inactive)
18,CCOC(=O)c1c(C(F)(F)F)n([O-])c2ccc(OC)cc2[n+]1=O,26.9% (inactive)
19,NCCNc1ccc2cc(-c3nc4ccccc4[nH]3)c(=O)oc2c1,104% (inactive)

row,Compound,growth
1,Nc1ccc(Sc2ccc3c4c2cccc4c(=O)n2c4ccccc4nc32)cc1,45.4% (inactive)
2,COc1cccc(C(=O)NNc2nc(N3CCOCC3)nc(N3CCN(C(c4ccccc4)c4ccccc4)CC3)n2)c1,114% (inactive)
3,C=CCN1C(=O)/C(=C\c2ccc3c(c2)CCC3)SC1=S,101% (inactive)
4,COc1cccc(-c2nnc(COc3ccc(-c4nc5ccc(C)cc5[nH]4)cc3OC)o2)c1,53.9% (inactive)
5,CNC(=O)c1cc(Oc2ccc(NC(=O)Nc3ccc(Cl)c(C(C)(C)C)c3)c(F)c2)ccn1,22.4% (inactive)
6,CC(=O)/C(=C\c1ccc(Cl)cc1)c1ccccc1,1.53% (active)
7,Cc1cc(C)c(C(=O)OC(C)CNC2CCCCC2)c(C)c1 (stereo unspecified),90.5% (inactive)
8,CC(=O)Oc1ccc(C2=Cc3ccc(OC(C)=O)cc3OC2C)cc1 (stereo unspecified),49.8% (inactive)
9,CC(=O)Nc1nc(C)c(C(=O)NNC=O)s1,120% (inactive)
10,CCCCC(=O)N(c1ccc(Nc2c3ccccc3nc3cc([N+](=O)[O-])ccc23)cc1)S(C)(=O)=O,92.9% (inactive)
11,O=C1/C(=C/c2ccc(O)cc2O)N=C2SCCCN12,100% (inactive)
12,Cc1ccc2c(c1)-c1cc(C)nn1-c1ccc(C#N)cc1O2,40% (inactive)
13,O=C(c1ccc(Cl)cc1)c1no[n+]([O-])c1C(=O)c1ccc(Cl)cc1,92.5% (inactive)
14,Nc1nsc(C(=O)c2ccc(O)cc2)n1,105% (inactive)
15,COc1ccc(C2=Cc3ccc(OC(C)=O)cc3OC2)cc1,122% (inactive)
16,Cc1nc2cc(-n3c(-c4ccc(F)cc4)nc4ccccc4c3=O)ccc2n1Cc1ccccc1,3.21% (active)
17,Cc1nnc2c3nnc(-c4ccc(Cl)cc4)n3c3ccccc3n12,96.7% (inactive)
18,Cc1cc(C)c2c(Nc3ncnc4c3sc3nc(C)cc(C)c34)n[nH]c2n1,99% (inactive)
19,CCCCNC(=O)Oc1ccc(/C(=C(\C)c2ccc(OC)cc2)c2ccc(OCCN3CCCCC3)cc2)cc1,-54.8% (active)
